Data as given in PubChem BioAssay AID1159580 (chemical genetic matrix, 2015).
Hit rate of the full screen: of about 5,500 compounds, about 2,000 (36%) were called active. Roughly 18% stayed inconclusive and do not appear here. Rule as the data show it: active = normalized growth mostly below about 0.91 (no sharp cut-off); inconclusive = no clear call, values can overlap the other calls; inactive = mostly above about 0.92. Some of the results follow.

Test: chemical genetic growth profiling, strain panel (AID 1159580);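 also: tested at 20 µM; growth read once vehicle control cultures reached saturation at 30 °C; 1 = growth at the plate median or of vehicle wells; lower values mean less growth of the strain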
Conditions: S. cerevisiae deletion strains, growth OD
[1] = locus YDR150W, strain NUM1, hits give low values
[2] = locus YGR078C, strain PAC10, hits give low values
[3] = locus YGR229C, strain SMI1, hits give low values
[4] = locus YMR263W, strain SAP30, hits give low values
[5] = locus YNL322C, strain KRE1, hits give low values
[6] = locus YPL241C, strain CIN2, hits give low values
[7] = locus YHR030C, strain SLT2, hits give low values
[8] = locus YAL013W, strain DEP1, hits give low values
[9] = locus YBR229C, strain ROT2, hits give low values
[10] = locus YDL101C, strain DUN1, hits give low values
[11] = locus YDL134C, strain PPH21, hits give low values
[12] = locus YEL061C, strain CIN8, hits give low values
[13] = locus YHR087W, strain rtc3, hits give low values
[14] = locus YJL187C, strain SWE1, hits give low values
[15] = locus YJR043C, strain POL32, hits give low values
[16] = locus YJR075W, strain HOC1, hits give low values
[17] = locus YKL190W, strain CNB1, hits give low values
[18] = locus YLR039C, strain RIC1, hits give low values
[19] = locus YLR058C, strain SHM2 (second series), hits give low values
[20] = locus YLR085C, strain ARP6, hits give low values
[21] = locus YLR262C, strain YPT6, hits give low values
[22] = locus YML094W, strain GIM5, hits give low values
[23] = locus YMR219W, strain ESC1, hits give low values
[24] = locus YMR307W, strain GAS1, hits give low values
[25] = locus YNL153C, strain GIM3, hits give low values
[26] = locus YNL298W, strain CLA4 (second series), hits give low values
[27] = locus YNR030W, strain Alg12, hits give low values
[28] = locus YOL006C, strain TOP1, hits give low values
[29] = locus YPL055C, strain LGE1, hits give low values
[30] = locus YPR135W, strain CTF4, hits give low values

Measured: normalized growth

Fc1ccc(CN(C2=NCCN2)c2c(Cl)cccc2Cl)cc1
inactive: locus YAL040C, strain CLN3, hits give low values 0.945 | locus YCL061C, strain MRC1 (second series), hits give low values 1.01 | [1] 1.06 | locus YDR363W, strain ESC2, hits give low values 1.02 | locus YER002W, strain NOP16, hits give low values 1.02 | [2] 0.984 | [3] 1.01 | [4] 0.995 | locus YNL128W, strain TEP1, hits give low values 1.1 | locus YNL175C, strain NOP13, hits give low values 1.01 | locus YNL197C, strain WHI3, hits give low values 1 | locus YNL224C, strain SQS1, hits give low values 1.01 | [5] 1 | locus YOR083W, strain WHI5 (second series), hits give low values 1.05 | [6] 0.997

CC(C)(CO)[C@@H](O)C(=O)NCCC(=O)O
inactive: [7] 1.06 | locus YHR079C, strain IRE1, hits give low values 1.04 | locus YJL095W, strain BCK1, hits give low values 1.03 | locus YJR066W, strain TOR1, hits give low values 0.964 | locus YLR113W, strain HOG1, hits give low values 1.05 | locus YNL183C, strain NPR1, hits give low values 0.999 | locus YOR231W, strain MKK1, hits give low values 1.09 | locus YPL256C, strain CLN2, hits give low values 1.09

O=C(O)C12CC3CC(CC(Br)(C3)C1)C2
inactive: [8] 1 | [9] 0.972 | [10] 0.984 | [11] 1.02 | [1] 0.982 | [12] 0.987 | [2] 0.99 | [3] 1.01 | [7] 1.06 | [13] 0.988 | [14] 0.945 | [15] 1.01 | [16] 0.996 | [17] 1.01 | [18] 1.04 | [19] 1 | [20] 0.963 | [21] 1.1 | [22] 0.991 | [23] 0.998 | [4] 0.993 | [24] 0.997 | [25] 0.994 | [26] 0.992 | [5] 0.993 | [27] 0.997 | [28] 1.05 | [29] 0.976 | [6] 0.994 | [30] 1.14

N#CC(C#N)=CNc1cc(C(F)(F)F)ccc1N1CCCCC1
inactive: [8] 0.995 | [9] 1 | [10] 0.991 | [11] 0.997 | [1] 0.973 | [12] 1 | [2] 0.987 | [3] 1 | [7] 0.936 | [13] 1.01 | [14] 1 | [15] 1 | [16] 0.966 | [17] 1 | [18] 0.997 | [19] 1 | [20] 0.96 | [21] 1.04 | [22] 0.989 | [23] 1 | [4] 0.986 | [24] 0.909 | [25] 1.01 | [26] 1 | [5] 0.992 | [27] 1.01 | [28] 1.01 | [29] 0.989 | [6] 0.996 | [30] 0.915
